This note sets out measurements from PubChem BioAssay (NCATS).

Each structure is given as a SMILES string. Records with an inconclusive call do not appear. Calls of active or inactive are those of the source. Calls follow the shape of the dose curve; as a rule, active = well fitted cell-killing curve with a large enough effect; inconclusive = small, poorly fitted or top-dose-only effect, or effect the other way; inactive = no such curve, though single readings can be large or run the other way.
Potency is read from the fitted curve at half-maximal effect.

This assay in a line: Quantitative High-Throughput drug screen in 47 multiple myeloma cell lines against the NCATS MIPE library collection: EJM_DSMZ cell viability assay (AID 1918926; also: nearly all actives have a fitted effect of over 30% in size). The settings on record: EJM myeloma cell viability, CellTiter-Glo ATP, 48 h; series mostly up to 45.8 µM; viability, % of control: at the top concentration. The text has this:
PI: Beverly A. Mock Ph.D.
Laboratory of Cancer Biology and Genetics,
Center for Cancer Research, National Cancer Institute,
National Institute of Health, Bethesda, Maryland
Drug resistance and disease progression are common in multiple myeloma (MM) patients, underscoring the need for new therapeutic combinations. […] We hypothesized that effective combinations would reduce MYC expression and enhance p16 activity. […] These preclinical data identify potentially useful drug combinations for evaluation in drug-resistant MM and reveal potential mechanisms of combined drug sensitivity.
Described herein is the primary MIPE qHTS used to cherrypick compounds. Validated compounds were then further tested for potential synergistic activiy.
[1] Peat TJ, Gaikwad SM, Dubois W, Gyabaah-Kessie N, Zhang S, Gorjifard S, Phyo Z, Andres M, Hughitt VK, Simpson RM, Miller MA, Girvin AT, Taylor A, Williams D, D'Antonio N, Zhang Y, Rajagopalan A, Flietner E, Wilson K, Zhang X, Shinn P, Klumpp-Thomas C, McKnight C, Itkin Z, Chen L, Kazandijian D, Zhang J, Michalowski AM, Simmons JK, Keats J, Thomas CJ, Mock BA. Drug combinations identified by high-throughput screening promote cell cycle transition and upregulate Smad pathways in myeloma. Cancer Lett. 2023 Aug 1;568:216284. doi: 10.1016/j.canlet.2023.216284. Epub 2023 Jun 24. PMID: 37356470; PMCID: PMC10408729.
SEQUENCE No. (e.g., 1, 2, 3, etc.); […] (e.g., Cells, Incubation, Reagent, etc.); VALUE and DESCRIPTION.
1; Cells; 5 uL; white, solid bottom 1536-well Greiner assay plate.
2; Compounds; 23 nL; Kalypsis pin tool (Wako USA) equipped with a 1536-well pin head to transfer to the assay plates.
3; Incubation; 48 hours; 37C incubation.
4; Reagent;5uL; CellTiter Glo (Promega).
5; Detector; 425V; Luminescence; Viewlux PerkinElmer.
NOTES (numbers refer to Sequence numbers above)
1. The cell-based screening methods employed in this study were like those previously published. Briefly, the corresponding myeloma cell lines were screened in 1,536-well plates with 500 cells, 5-uL per well for inhibition of cell viability (assessed by measuring ATP levels with CellTiterGlo).
2. NCATS MIPE 4.0 library of approved and investigational drugs were added using the Kalypsis pin tool. Wells treated with DMSO only for 100% viability and media only wells for 0% viability were used as controls.
3. The assay plates were covered and incubated for 48 hours in a 37C, 5% CO2 incubator with controlled humidity.
4. After 48 hours, CellTilter-GloTM luminescent substrate mix (Promega) reagent was added to the assay plate and plates we incubated for 5 min at room temperature.
5. Signal was measured as median relative luminescence units on a ViewLux (PerkinElmer) multiplate reader.
[1] Heske CM, Davis MI, Baumgart JT, Wilson K, Gormally MV, Chen L, Zhang X, Ceribelli M, Duveau DY, Guha R, Ferrer M, Arnaldez FI, Ji J, Tran HL, Zhang Y, Mendoza A, Helman LJ, Thomas CJ. Matrix Screen Identifies Synergistic Combination of PARP Inhibitors and Nicotinamide Phosphoribosyltransferase (NAMPT) Inhibitors in Ewing Sarcoma. Clin Cancer Res. 2017 Dec 1;23(23):7301-7311. doi: 10.1158/1078-0432.CCR-17-1121. Epub 2017 Sep 12. PMID: 28899971; PMCID: PMC6636827.
(ATP-based viability assays read luminescence as a measure of living cells.)
As to `FC(F)c1nc2ccccc2n1-c1nc(N2CCOCC2)nc(N2CCOCC2)n1`, the Potency is 0.743 µM (active).

As to `CCCCCCCCCCCCCCCC(=O)OC[C@@H](NC(=O)C(Cl)Cl)[C@H](O)c1ccc([N+](=O)[O-])cc1`, the “viability, % of control” value is 113% (inactive).

On to `C[C@@H]1C(=O)O[C@H]2CC34[C@H]5C[C@@H](C(C)(C)C)C36[C@H](OC(=O)[C@@H]6O)O[C@@]4(C(=O)O5)[C@]21O` (stereo not given in full), for which the “viability, % of control” value was 92.4% (inactive).

With `CC(C)[C@H](CO)Nc1nc(Nc2cccc(Cl)c2)c2ncn(C(C)C)c2n1`, the Potency was 23.5 µM (active).

Regarding `CC(C)OC(=O)[C@H](C)N[P@](=O)(OC[C@H]1O[C@@H](n2ccc(=O)[nH]c2=O)[C@](C)(F)[C@H]1O)Oc1ccccc1`, the “viability, % of control” value was 89% (inactive).

`c1ccc(CNc2nc(NCc3ccccc3)c3ccccc3n2)cc1`: the Potency is 18.7 µM (active).

Take `CC(C)NC[C@@H](C(=O)N1CCN(c2ncnc3c2[C@H](C)C[C@H]3O)CC1)c1ccc(Cl)cc1`: the Potency is 16.6 µM (active).

Consider `Cc1ccc2nc(NCCN)c3ncc(C)n3c2c1`, for which the Potency was 1.48 µM (active).

As to `COc1cc(OC)cc(-c2ccc3ncc4ccc(=O)n(-c5ccc(N6CCNCC6)c(C(F)(F)F)c5)c4c3c2)c1`, the Potency was 5.9 µM (active).

With `CC(=O)O[C@H]1C[C@@H]2CC[C@H]3[C@H]4C[C@H]([N+]5(C)CCCCC5)[C@@H](OC(C)=O)[C@@]4(C)CC[C@@H]3[C@@]2(C)C[C@H]1N1CCCCC1`, the “viability, % of control” value was 87.6% (inactive).

As for `Cc1cnc(Nc2ccc(N3CCN(C)CC3)cc2)nc1Nc1cccc(S(=O)(=O)NC(C)(C)C)c1`, the Potency was 3.32 µM (active).

With `CN1[C@H]2CC(OC(=O)[C@@H](CO)c3ccccc3)C[C@H]1[C@H]1O[C@H]12` (stereo not given in full), the “viability, % of control” value is 106% [at 23.2 µM] (inactive).

Take `O=C1c2c(O)cccc2[C@@H]([C@@H]2O[C@H](CO)[C@@H](O)[C@H](O)[C@H]2O)c2cc(CO)cc(O)c21`: the “viability, % of control” value is 99.4% (inactive).

For `C[C@H](NCc1ccc2c(c1)nc(NC(=O)c1ccc(-c3cn[nH]c3)s1)n2CCc1ccccc1)C(C)(C)C`, the Potency was 1.05 µM (active).

For the molecule `CN(C)c1ccc2cc(C(=O)N[C@@H](CCCN=C(N)CCl)C(=O)NCc3ccccc3)ccc2c1`, the Potency is 1.32 µM (active).

On to `C[C@]12CCC(=O)C=C1[C@@H]1CC1[C@H]1[C@H]3[C@@H]4C[C@H]4[C@@]4(CCC(=O)O4)[C@@]3(C)CC[C@H]12` (stereo not given in full), for which the “viability, % of control” value was 64.4% (inactive).

As to `NC(=O)c1ncn([C@@H]2O[C@H](CO)[C@@H](O)[C@@H]2O)c1N`, the “viability, % of control” value is 118% (inactive).

Regarding `CCCNC(=O)[C@H]1O[C@H]1C(=O)N[C@H](C(=O)N1CCC[C@@H]1C(=O)OC)C(C)CC` (stereo not given in full), the Potency was 5.9 µM (active).

`OC[C@H]1OC(O)C[C@@H](O)[C@H]1O` (stereo not given in full): the “viability, % of control” value was 101% (inactive).

As to `CC(C)(O)CC[C@@H](O)[C@](C)(O)[C@H]1CC[C@@]2(O)C3=CC(=O)[C@@H]4C[C@@H](O)[C@@H](O)C[C@]4(C)[C@@H]3CC[C@]12C`, the “viability, % of control” value was 103% (inactive).

As to `C[C@@]12C[C@@]3(O)O[C@@H](O1)[C@]1(COC(=O)c4ccccc4)[C@@H]3C[C@@]12O[C@@H]1O[C@H](CO)[C@@H](O)[C@H](O)[C@@H]1O`, the “viability, % of control” value was 111% (inactive).

In the case of `CCNC(=O)Nc1ccc(-c2nc3c(c(N4CCOC[C@H]4C)n2)CCN(C2COC2)C3)cc1`, the Potency is 7.43 µM (active).

On to `C[C@H](NCc1ccc(OCc2cccc(F)c2)cc1)C(N)=O`, for which the Potency was 9.35 µM (active).

In the case of `COC(=O)[C@@H]1[C@H]2C[C@@H]3c4[nH]c5ccccc5c4CCN3C[C@@H]2CC[C@@H]1O`, the “viability, % of control” value is 98.2% (inactive).

Turning to `CC[C@H](CC[C@@H](C)[C@H]1CC[C@H]2[C@@H]3CC=C4C[C@@H](O)CC[C@]4(C)[C@@H]3CC[C@]12C)C(C)C`, the “viability, % of control” value was 119% (inactive).

Regarding `Cc1cnc(Nc2ccc(CN3CCOCC3)cc2)nc1Nc1cccc(S(=O)(=O)NC(C)(C)C)c1`, the Potency is 5.9 µM (active).

Consider `C=CC(=O)Nc1cccc(Nc2nc(NC3CCC(N(C)C)CC3)nc3c2ncn3C(C)C)c1` (stereo not given), for which the Potency is 0.0083 µM (active).

`COc1cc2c(Nc3ccc(Cl)c(Cl)c3F)ncnc2cc1OCC1C[C@@H]2CN(C)C[C@H]2C1`: the Potency is 2.96 µM (active).

Regarding `CC(=O)SCC(Cc1ccccc1)C(=O)NCC(=O)OCc1ccccc1` (stereo not given), the Potency was 14.8 µM (active).

As for `NC[C@H]1O[C@H](O[C@H]2[C@@H](O)[C@@H](O[C@H]3O[C@H](CO)[C@@H](O)[C@H](N)[C@@H]3O)[C@H](N)C[C@@H]2N)[C@H](N)C[C@H]1O`, the “viability, % of control” value was 109% (inactive).

As for `CCOc1cc2ncc(C#N)c(Nc3ccc(OCc4ccccn4)c(Cl)c3)c2cc1NC(=O)C=CCN(C)C`, the Potency is 0.372 µM (active).

Take `C=Cc1c(C)c2cc3nc(cc4[nH]c(cc5nc(cc1[nH]2)C(C)=C5CCC(=O)O)c(CCC(=O)OC)c4C)[C@@]1(C)C3=CC=C(C(=O)OC)[C@H]1C(=O)OC`: the Potency is 0.0372 µM (active).

Consider `NC(=O)N1CCC(CC(=O)N2CCC([C@H]3c4ncc(Br)cc4CCc4cc(Cl)cc(Br)c43)CC2)CC1`, for which the Potency is 20.9 µM (active).

As to `C=CCNC1=C2C[C@@H](C)C[C@H](OC)[C@@H](O)[C@@H](C)C=C(C)[C@H](OC(N)=O)[C@@H](OC)C=CC=C(C)C(=O)NC(=CC1=O)C2=O`, the Potency is 4.18 µM (active).

On to `O=c1c(O)c(-c2ccc(O)c(O)c2)oc2cc(O)ccc12`, for which the Potency is 20.9 µM (active).

Consider `Nc1nc(=O)n([C@H]2CSC(CO)O2)cc1F` (stereo not given in full), for which the “viability, % of control” value was 101% (inactive).

Consider `Cn1cc(CNCC2CCN(c3ncc(C(=O)NO)cn3)CC2)c2ccccc21`, for which the Potency is 0.0526 µM (active).

With `Cn1cc(C[C@@H](N)C(=O)O)c2ccccc21`, the “viability, % of control” value is 113% [at 23.2 µM] (inactive).

As to `COc1cc(O)c2c(c1)C1OC1C[C@H](O)[C@H](O)C(=O)C=CC[C@H](C)OC2=O` (stereo not given in full), the Potency is 7.43 µM (active).

Take `Cc1ncc(-c2ccnc(Nc3ccc(S(C)(=O)=O)cc3)n2)n1C(C)C`: the Potency was 2.96 µM (active).
